Screening data as filed in PubChem BioAssay.
ELG1 repair inh: inhibitors of ELG1-dependent DNA repair in HEK293T cells. HEK293T ELG1-luciferase reporter, luminescence, 16 h; DNA damage induced by 5-fluorouridine. Potency, µM (doses to about 46.1 µM), actives largely listed as inhibitors. hit rate 2.3% among 330,000. AID 504467; also: nearly all actives have a fitted effect of over 55% in size
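Overnight (16 hr) co-exposure of 2,000 cells/well to 5-fluorouridine and compound at 37 °C preceded detection. Luciferase was quantified via ONE-Glo luminescence; loss of signal denotes inhibition.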
ELG1 genotoxic: genotoxicity induction in ELG1-luciferase HEK293T cells. HEK293T ELG1-luciferase reporter, luminescence, 16 h. hit rate 1.3% among 330,000. AID 504466. Potency, µM (top dose mostly 46 µM), actives largely listed as activators; also: nearly all actives have a fitted effect of over 60% in size
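After overnight (16 hr) compound treatment at 37 °C, ELG1-luciferase HEK293T cells were lysed with ONE-Glo; luminescence quantified 30 min later at room temperature.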
NPC1 prom act: activates the NPC1 promoter; Huh7 NPC1 promoter luciferase reporter, 24 h; Potency, µM (series often up to 9.22 µM), most hits filed as activators; hit rate 2.4% among 320,000; also: nearly all actives have a fitted effect of over 60% in size
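NPC1 promoter–luciferase Huh7 cells; 24 h compound; luminescence.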
Rab9 promoter act: activates the Rab9 promoter; AID 485297; hit rate 2.8% among 320,000; Huh7 Rab9 promoter-luciferase reporter, luminescence, 24 h; Potency, µM (top dose mostly 9.22 µM), actives largely listed as activators; also: nearly all actives have a fitted effect of over 60% in size
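Huh7 reporter line, Rab9 promoter upstream of luciferase. Compound exposure 24 h at 37 °C in reduced-serum medium with 10% FBS. Read-out: luminescence.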
FLuc modulator: counter-screen for miR-21 project: firefly luciferase inhibitors or activators. P08659. purified FLuc, Km substrates, luminescence inhibition. Potency, µM (series often up to 57.5 µM), hits mostly inhibitors. hit rate 6.9% among 360,000. AID 588342; also: nearly all actives have a fitted effect of over 55% in size
Target sequence (P08659 whole entry, looked up): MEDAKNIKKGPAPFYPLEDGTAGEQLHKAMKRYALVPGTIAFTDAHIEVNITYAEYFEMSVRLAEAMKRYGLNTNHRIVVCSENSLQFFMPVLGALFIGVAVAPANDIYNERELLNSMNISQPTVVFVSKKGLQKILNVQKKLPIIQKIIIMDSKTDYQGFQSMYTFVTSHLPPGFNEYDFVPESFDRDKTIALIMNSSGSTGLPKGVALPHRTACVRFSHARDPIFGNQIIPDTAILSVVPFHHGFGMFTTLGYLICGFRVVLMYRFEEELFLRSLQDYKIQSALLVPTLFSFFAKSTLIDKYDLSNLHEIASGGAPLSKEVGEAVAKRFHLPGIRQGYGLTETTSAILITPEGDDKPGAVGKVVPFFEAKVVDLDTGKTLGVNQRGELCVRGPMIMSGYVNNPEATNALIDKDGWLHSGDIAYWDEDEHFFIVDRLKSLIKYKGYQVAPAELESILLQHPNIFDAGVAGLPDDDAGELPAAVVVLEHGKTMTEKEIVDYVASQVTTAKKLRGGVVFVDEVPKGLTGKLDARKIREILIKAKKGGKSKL
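Purified P. pyralis luciferase (10nM final) with 10uM D-luciferin and 10uM ATP (Km levels) in 50mM Tris acetate pH 7.5, 10mM Mg acetate, 0.01% Tween-20, 0.05% BSA; qHTS 6-point titration, ~60 µM downward; luminescence read.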
SMN2 splice enh: enhancers of SMN2 splice variant expression; hit rate 2.8% among 210,000; HEK293 SMN2-luciferase splicing reporter, luminescence, 30-36 h; Potency, µM (top dose mostly 46.1 µM), hits mostly activators; also: nearly all actives have a fitted effect of over 55% in size
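HEK293 cells carry an SMN2 […]–luciferase reporter in which exon 7 inclusion puts luciferase in frame. Cells were plated 10-12 h before compound addition, then incubated 30-36 h at 37C. ONE-Glo luminescence was read; sodium butyrate at 4.5 mM final served as control.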
Each line names hits and unclear results; the compound was inactive in the other large screens. Shown are actives, neighbours in structure and some others; about 9.3% of the full set was active somewhere. Calls follow the shape of the dose curve; as a rule, active = well fitted curve in the direction sought with a large enough effect; inconclusive = small, poorly fitted or top-dose-only effect, or another doubt; inactive = no such curve, though single readings can be large; an effect the other way counts as inactive or inconclusive.

CCCCCCCNC(=O)C1(CC2CC(c3ccc(Cl)cc3)=NO2)CCN(C(=O)OC(C)(C)C)CC1 (centres undefined)	ELG1 repair inh inconclusive (no result: SMN2 splice enh)
CC(C)(C)c1cc(NC(=O)Nc2ccccc2)no1	ELG1 repair inh inconclusive, ELG1 genotoxic inconclusive, NPC1 prom act 1.4µM, Rab9 promoter act 1.3µM, FLuc modulator 4.8µM (no result: SMN2 splice enh)
O=C(OCCN=C1NS(=O)(=O)c2ccccc21)C1CC(=O)N(c2ccc3ccccc3c2)C1 (centres undefined)	none
Nc1ccccc1C(=O)Nc1cccc(C(=O)O)c1	NPC1 prom act inconclusive, Rab9 promoter act 2.2µM, FLuc modulator 2.7µM
O=C(NC(=S)Nc1ccc(N2CCOCC2)cc1)c1ccc2c(c1)OCCO2	ELG1 repair inh inconclusive, FLuc modulator inconclusive
CCCCOc1ccc(C(=O)Nc2ccc3c(c2)OCO3)cc1	ELG1 repair inh inconclusive, ELG1 genotoxic inconclusive, Rab9 promoter act inconclusive, FLuc modulator inconclusive, SMN2 splice enh inconclusive
COc1ccc(NS(=O)(=O)c2cccc(C(=O)NNC(=O)COc3ccccc3)c2)cc1	none (no result: SMN2 splice enh)
O=C(Nc1cccc(N2C(=O)C3CCCCC3C2=O)c1)c1ccccc1 (centres undefined)	FLuc modulator 19µM (no result: SMN2 splice enh)
CC(=O)c1ccc(NC(=O)c2ccn(C(=O)OCC(C)C)n2)cc1	ELG1 repair inh inconclusive, ELG1 genotoxic inconclusive, NPC1 prom act 4µM, Rab9 promoter act inconclusive, FLuc modulator 19µM, SMN2 splice enh 10µM
CCOc1ccc(N(CC(=O)NC2CCCCC2)C(=O)CSc2nnc(COc3ccccc3)o2)cc1	ELG1 repair inh 18µM
CC1(C)CC(=O)c2c(O)cc(O)cc2O1	none
O=C(c1ccccc1)c1ccc(C(=O)N2CCN(c3ccccc3Cl)CC2)cc1	none (no result: FLuc modulator, SMN2 splice enh)
O=[N+]([O-])c1ccccc1COc1ccc(Cl)c2cccnc12	ELG1 repair inh inconclusive, ELG1 genotoxic 1.6µM, NPC1 prom act 0.63µM, Rab9 promoter act 0.28µM, FLuc modulator 0.54µM (no result: SMN2 splice enh)
CC(C)OCC(O)Cn1c(N2CCCC2)nc2c1c(=O)[nH]c(=O)n2C (centres undefined)	none (no result: SMN2 splice enh)
CCOC(=O)c1ccccc1NC(=O)/C(C)=C/C(=O)O	none
CCCCNC(=O)c1ccc(NC(=O)CC2SC(N3CCCC3)=NC2=O)cc1 (centres undefined)	ELG1 repair inh inconclusive (no result: SMN2 splice enh)
CC(=O)N1CC=CC1(CC(C)C)C(=O)NCCc1c[nH]c2ccccc12 (centres undefined)	FLuc modulator inconclusive
Cc1ccc(OCC(=O)Nc2ccc(F)cc2)c([N+](=O)[O-])n1	ELG1 repair inh inconclusive, ELG1 genotoxic inconclusive, NPC1 prom act inconclusive, Rab9 promoter act 3.55µM, FLuc modulator 12µM, SMN2 splice enh 12.6µM
O=C(CSc1nnc(Cc2ccccc2)o1)c1cc(F)ccc1F	none (no result: SMN2 splice enh)
COc1ccccc1OCC(=O)OC/C(O)=C(\C#N)c1nc2ccccc2[nH]1	ELG1 repair inh inconclusive, ELG1 genotoxic inconclusive, FLuc modulator inconclusive
Cc1ccccc1C(=O)Nc1cccc(NC(=O)c2ccccc2[N+](=O)[O-])c1	FLuc modulator inconclusive (no result: SMN2 splice enh)
N#C/C(=C\c1ccc(OC(=O)c2cccs2)cc1)c1nc2ccccc2[nH]1	ELG1 repair inh inconclusive, ELG1 genotoxic inconclusive, FLuc modulator inconclusive, SMN2 splice enh 11µM
COc1ccc(CN2CCN(C(=O)c3cccs3)CC2)c(OC)c1OC	ELG1 repair inh 21µM
Cc1cc(NC(=O)c2ccoc2C)ccc1Br	ELG1 repair inh inconclusive, ELG1 genotoxic inconclusive, NPC1 prom act inconclusive, Rab9 promoter act inconclusive, FLuc modulator 7.6µM (no result: SMN2 splice enh)
O=C(O)c1cc(-c2ccc(/C=C3\NC(=O)N(c4ccc(Cl)cc4)C3=O)o2)ccc1Cl	FLuc modulator 19µM
Brc1ccc(/C=N/Nc2ccc3ccccc3n2)cc1	ELG1 repair inh inconclusive, ELG1 genotoxic inconclusive, NPC1 prom act 3.5µM, Rab9 promoter act 2.5µM, FLuc modulator 3µM, SMN2 splice enh inconclusive
CCN=C1S/C(=C\c2ccc(-c3cccc(C(=O)O)c3)o2)C(=O)N1CC	ELG1 repair inh inconclusive, ELG1 genotoxic 1.6µM, NPC1 prom act 0.63µM, Rab9 promoter act 0.4µM, FLuc modulator 0.76µM, SMN2 splice enh 3.5µM
